Assay results published in the supplement of paper PMC6555819.

What follows are sequences tested on PPARg:RXRa 30nM:10nM, anti-RXR (NR concentration 30 nM, RXRa partner concentration 10 nM) (assay: PBM binding z-score (relative to random genomic background probes); higher = stronger binding; sequences stand for … in GC…GCGATTGACAGCGTAGAATGAAGG).
Outline: (§1)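 The probes on custom Agilent 4×180K protein-binding microarrays were double-stranded, with 34-nt variable regions bearing direct-repeat seeds, single-nucleotide variants, half-site ablations and random human genomic background sequences. Incubation lasted 1 h with ligand-free nuclear receptor dimers in PBS pH 7.4, 2% milk, 0.02% Triton X-100, 1 mM DTT, 0.2 mg/mL BSA and 0.4 mg/ml salmon testes DNA. Antibodies against each partner (one per run) detected bound dimers, and fluorescence scans were regression-normalized. Binding z-scores take the random background probes as reference.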

| Sequence | PBM binding z-score |
| --- | --- |
| CGTCCAAGGTCAAGGTTAGTGAAAGAGACTCGAA | 2.08 |
| TCTGCTAGATCAGTTGGTCAGCTAACGAGCTGCC | 1.24 |
| TCATATAGTTAAATGCTAGGTGAAAGTCCGATCT | 3.69 |
| CCAACTGGGGCATAAGGTTACCATAAGCCAGCCC | 1.9 |
| ATCTCTAGGTAACAAGTGCAGTGAAAGAGAGGAC | 0.591 |
| GCATATAGGTAAAACAAGGTGAAAGTCCGATTGT | 0.57 |
| TTACCAAGGTGAAAGGCCGTTGATGCACGCCTTG | 2.95 |
| CCTATTAGTTGACCAGAAGGGCAACCGAAGCTCG | -0.116 |
| TCTCGGAGGACACGAAGATCAGAGCTTTCCAGAG | 2.25 |
| TCTGCTAGGTCAACGATGGTCAGCCAATCTGCTA | 1.79 |
| CCGACTGGGGCATAAGGTTACGATAAGCCAGCCC | 1.47 |
| ACTAGCAGGCCAAGGGTCACCCAAGATTAGTCCG | 6.88 |
| ACTTACGGGTCAACGAGGTAATAGCACGCGTATA | 2.48 |
| GCTACCAGGCCATTTGGGTCACTCAATGACGGGC | -0.356 |
| TCGAGTAGGTTAGTCGGGGCATTCATCCAACATA | 1.55 |
| CGAACTAGCTCAGAACAGGACAGTGAAGGATGAT | -0.189 |
| TCATATAGGTAAAGGCGAAAGTCGAACGATATGA | 3.75 |

The sequences below were run on PPARg:RXRa 90nM:30nM, anti-RXR (NR concentration 90 nM, RXRa partner concentration 30 nM) in the same assay as above.
Outline: as §1

| Sequence | PBM binding z-score |
| --- | --- |
| TTACCAAGGTGAAAGTCGTTGATCCCTCTGTAGA | 1.12 |
| GTACGAAGGTGAATAGGTCGTTGATGAGTAGGCG | 1.22 |
| TGTTGTAGATCAACAGGAGGTTAAGAAAGATCGA | 0.492 |
| TCATATAGGTAAATGCTAGGTGAGAGTCCGATCT | 2.64 |
| GATACAGTGTCAGCTAGAGGCCAGAGTATGGAAA | -0.224 |
| CCTACTGGGACACGAAAGGTCATTGATTCAGTGA | 4.34 |
| TCTCGGAGGACACGAGAGGTCAGAGCTCGACATC | 1.48 |
| CGTCGAAGGTCAAAGGTCAGTGAAGAGATGACGG | 8.95 |
| TCTACAGGGTCAAAGGCCAGAGTACGAATGTCGA | 6.93 |
| TCTAGCAGGCCAGAGGATCACTCAAGAGGTACGG | 1.43 |
| CCTACTGGGCCAAAGGTTATTGATTCCAATGCTC | 10.5 |
| CGTCCAAGGTCAATGGTAGGTCAGTGAAAGCATT | 3.54 |
| TCTCGGAGGAGACGAAAGGTCAGAGCTCGACATC | 4.7 |
| TGAATGAGTTTATAAGATCAGGGAACGTTGCAAA | 0.5 |
| ATCTCTAGGTAAAGATAGTTCGGTGAATGCAAAT | 0.213 |
| AGAACGAGGGCACGCTGAGTTGAAAGCAGAGTAG | 1.03 |
| TGAATGAGGTTATACGATCAGGGAACGTTGCAAA | 1.1 |
| TGAATGAGATTAAAGATCAGGGAACGTGGCGTCG | 1.91 |
| GATACAGGGTCACCTAGAGGCCAGAGTATGGAAA | 4.91 |
| CTGGAAAGGTCGTGCTCAGGTGAGTATACCAAAC | 2.24 |

| Sequence | PBM binding z-score |
| --- | --- |
| TTACCAAGGTGTAAGGTCGTTGATGCACGCCTTG | 3.46 |
| CGTCAAAGTTCAACTAAGGTACCGTAAAGCACGC | 4.15 |
| CGTCCAAGGTCAAGGTTAGTGAAAGAGACTCGAA | 4.2 |
| TCTGCTAGATCAGTTGGTCAGCTAACGAGCTGCC | 0.547 |
| TCATATAGTTAAATGCTAGGTGAAAGTCCGATCT | 2.89 |
| CCAACTGGGGCATAAGGTTACCATAAGCCAGCCC | 3.24 |
| ATCTCTAGGTAACAAGTGCAGTGAAAGAGAGGAC | 1.05 |
| GCATATAGGTAAAACAAGGTGAAAGTCCGATTGT | 1.14 |
| TTACCAAGGTGAAAGGCCGTTGATGCACGCCTTG | 4.9 |
| CCTATTAGTTGACCAGAAGGGCAACCGAAGCTCG | 0.177 |
| TCTCGGAGGACACGAAGATCAGAGCTTTCCAGAG | 1.67 |
| TCTGCTAGGTCAACGATGGTCAGCCAATCTGCTA | 2.48 |
| CCGACTGGGGCATAAGGTTACGATAAGCCAGCCC | 3.22 |
| ACTAGCAGGCCAAGGGTCACCCAAGATTAGTCCG | 9.09 |
| ACTTACGGGTCAACGAGGTAATAGCACGCGTATA | 4.37 |
| GCTACCAGGCCATTTGGGTCACTCAATGACGGGC | 0.658 |
| TCGAGTAGGTTAGTCGGGGCATTCATCCAACATA | 0.83 |
| CGAACTAGCTCAGAACAGGACAGTGAAGGATGAT | -0.609 |
| TCATATAGGTAAAGGCGAAAGTCGAACGATATGA | 3.23 |
